# Laboratory results as given in PubChem BioAssay (EPA / NIEHS).
# Values joined by “and” are separate entries in the source; they are usually repeats but may differ in a detail not shown here. Equal values may be shown once. Inconclusive results are not listed. More than one record can exist for a structure, and the calls need not agree. Active and inactive are the calls of the source. The calls were made as follows: active = hit-call score of the fitted dose curve at least 0.9, where 1 is the maximum; inconclusive = response in the unintended direction; inactive = score below 0.9.
# How the values were obtained:
# [1] = biological target: Estrogen receptor (Homo sapiens) (UniProt P03372); test: NVS_NR_hER: NovaScreen (NVS) Nuclear Receptor Binding Assay for human Estrogen Receptor (ER) (AID 2283348)
# Chain of Estrogen receptor (Homo sapiens) (P03372 whole entry, looked up): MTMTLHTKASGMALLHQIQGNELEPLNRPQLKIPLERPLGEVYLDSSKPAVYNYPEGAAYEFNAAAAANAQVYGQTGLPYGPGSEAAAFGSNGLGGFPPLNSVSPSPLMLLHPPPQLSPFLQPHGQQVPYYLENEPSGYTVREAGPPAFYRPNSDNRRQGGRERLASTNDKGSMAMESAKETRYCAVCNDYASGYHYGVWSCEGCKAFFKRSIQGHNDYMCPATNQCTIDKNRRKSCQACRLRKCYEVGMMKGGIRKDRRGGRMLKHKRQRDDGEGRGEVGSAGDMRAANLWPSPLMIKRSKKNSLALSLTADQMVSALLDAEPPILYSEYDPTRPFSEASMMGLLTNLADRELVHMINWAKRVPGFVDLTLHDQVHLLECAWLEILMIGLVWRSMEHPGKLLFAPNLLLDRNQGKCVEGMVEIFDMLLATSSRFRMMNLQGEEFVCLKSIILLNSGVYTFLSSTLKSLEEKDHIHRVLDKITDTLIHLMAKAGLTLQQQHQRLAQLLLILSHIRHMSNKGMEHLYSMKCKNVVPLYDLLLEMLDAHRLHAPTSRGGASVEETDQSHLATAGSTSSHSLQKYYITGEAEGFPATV
# In short: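 Radioligand competitive displacement binding to estrogen receptor from MCF7 extract, cell-free; 18 h after dosing, scintillation read-out. Primary screen in duplicate at 25 uM; actives followed up in concentration series; loss of signal vs DMSO.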
# [2] = TOX21_p53_BLA_p2_viability: Viability Assessment in the Tox21 HCT-116 p53 Agonism Beta-lactamase Assay, Phase 2 (AID 2283591);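 also: actives lower the ATP signal meaning cytotoxicity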
# In short: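 HCT116 p53-bla cells, 4000/well, dosed after 5 h plating (217-fold dilution of DMSO stocks) and incubated 16 h at 37C. Viability taken as cellular ATP by CellTiter-Glo luminescence after 30 min RT; signal loss marks cytotoxicity.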
# [3] = biological target: Cellular tumor antigen p53 (Homo sapiens) (UniProt P04637); test: TOX21_p53_BLA_p2_ratio: Tox21 HCT-116 p53 Agonism Beta-lactamase Assay, Ratio, Phase 2 (AID 2283592)
# Chain of Cellular tumor antigen p53 (Homo sapiens) (P04637 whole entry, looked up): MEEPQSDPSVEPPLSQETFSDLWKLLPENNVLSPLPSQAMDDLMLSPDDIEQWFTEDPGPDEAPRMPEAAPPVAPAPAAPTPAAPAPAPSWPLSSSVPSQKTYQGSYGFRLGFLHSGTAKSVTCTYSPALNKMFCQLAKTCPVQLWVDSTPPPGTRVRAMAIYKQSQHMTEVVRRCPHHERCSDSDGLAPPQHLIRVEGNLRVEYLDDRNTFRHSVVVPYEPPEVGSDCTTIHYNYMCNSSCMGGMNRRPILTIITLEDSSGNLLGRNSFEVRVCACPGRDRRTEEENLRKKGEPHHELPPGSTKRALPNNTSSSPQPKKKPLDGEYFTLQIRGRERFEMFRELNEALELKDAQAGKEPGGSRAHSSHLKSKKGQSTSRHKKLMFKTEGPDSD
# In short: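 An inducible beta-lactamase reporter in HCT116 cells signals p53 pathway activation. After 16 h chemical exposure at 37C, cells load CCF4-AM substrate for 2 h at room temperature; activity is the cleaved/uncleaved emission ratio relative to DMSO.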
# [4] = biological target: Cellular tumor antigen p53 (Homo sapiens) (UniProt P04637); test: TOX21_p53_BLA_p3_ratio: Tox21 HCT-116 p53 Agonism Beta-lactamase Assay, Ratio, Phase 3 (AID 2283596)
# In short: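 HCT116 p53-bla cells (4000/well) given compound in DMSO (217-fold dilution) after 5 h, incubated 16 h at 37C. CCF4-AM substrate 2 h at room temperature; 460/530 nm emission ratio, gain fitted against DMSO.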
# [5] = TOX21_p53_BLA_p4_viability: Viability Assessment in the Tox21 HCT-116 p53 Agonism Beta-lactamase Assay, Phase 4 (AID 2283597);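 also: hits lower the luminescence signal meaning cytotoxicity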
# In short: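 Compound exposure of HCT116 cells lasts 16 h at 37C, 5% CO2, with DMSO stocks diluted 217-fold. Cellular ATP is then quantified by CellTiter-Glo luminescence after 30 min at room temperature.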
# [6] = biological target: Cellular tumor antigen p53 (Homo sapiens) (UniProt P04637); test: TOX21_p53_BLA_p5_ratio: Tox21 HCT-116 p53 Agonism Beta-lactamase Assay, Ratio, Phase 5 (AID 2283599)
# In short: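 HCT-116 p53-bla cells (4000/well) plated 5 h, dosed with compound (217-fold DMSO dilution) for 16 h at 37 C; CCF4-AM substrate 2 h at room temperature. Activity is the 460/530 nm emission ratio (405 nm excitation), fitted in gain-of-signal direction versus DMSO.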
# [7] = TOX21_p53_BLA_p5_viability: Viability Assessment in the Tox21 HCT-116 p53 Agonism Beta-lactamase Assay, Phase 5 (AID 2283600)
# In short: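 Counter-readout for cytotoxicity: ATP-dependent luminescence from CellTiter-Glo, read in the beta-lactamase wells after 30 min at RT, following a 16 h compound exposure at 37C.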
# [8] = biological target: Cellular tumor antigen p53 (Homo sapiens) (UniProt P04637); test: TOX21_p53_BLA_p4_ratio: Tox21 HCT-116 p53 Agonism Beta-lactamase Assay, Ratio, Phase 4 (AID 2283601)
# In short: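 HCT-116 p53 beta-lactamase reporter cells (4000/well) preincubated 5 h, then compound (217-fold dilution of DMSO stock) for 16 h at 37C. CCF4-AM substrate added 2 h at room temperature; 460/530 nm emission ratio fitted upward versus DMSO.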
# [9] = TOX21_p53_BLA_p3_viability: Viability Assessment in the Tox21 HCT-116 p53 Agonism Beta-lactamase Assay, Phase 3 (AID 2283593);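 also: cells exposed to compound for 16 h before reading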
# In short: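 HCT116 cells, 4000/well, dosed 5 h after plating by pin transfer (217-fold dilution from DMSO stock) and incubated 16 h at 37C, 5% CO2. Viability read as ATP luminescence with CellTiter-Glo after 30 min at room temperature.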
structure (smiles),measurement,setting,value
CCCCCCCCOCCCN,outcome,[1],inactive
same,outcome,[2],inactive
same,outcome,[3],inactive
same,outcome,[4],inactive
same,outcome,[5],inactive
same,outcome,[6],inactive
same,outcome,[7],inactive
same,outcome,[8],inactive
Oc1cccc(O)c1O,outcome,[2],inactive
same,AC50,[3],75.6 µM (active)
same,outcome,[3],inactive
same,outcome,[9],inactive
same,outcome,[4],inactive
same,outcome,[5],inactive
same,outcome,[6],inactive
same,outcome,[7],inactive
same,outcome,[8],inactive
COC(=O)CCC(=O)O,outcome,[2],inactive
COc1ccc2cc3[n+](cc2c1OC)CCc1cc2c(cc1-3)OCO2,AC50,[2],20.8 µM (active)
same,outcome,[2],inactive
same,AC50,[3],4.58 µM (active)
same,outcome,[3],inactive
same,AC50,[9],41.2 µM (active)
same,outcome,[9],inactive
same,outcome,[4],inactive
same,AC50,[5],28.5 µM (active)
same,outcome,[5],inactive
same,AC50,[6],66.7 µM (active)
same,outcome,[6],inactive
same,outcome,[7],inactive
same,AC50,[8],53.1 µM (active)
same,outcome,[8],inactive
CC(O)(c1ccc(Cl)cc1)c1ccc(Cl)cc1,outcome,[1],inactive
same,outcome,[2],inactive
same,outcome,[9],inactive
same,outcome,[4],inactive
same,outcome,[5],inactive
same,outcome,[6],inactive
same,outcome,[8],inactive
CC1=C(/C=C/C(C)=C/C=C/C(C)=C/C(=O)Nc2ccc(O)cc2)C(C)(C)CCC1,AC50,[2],44.5 µM (active)
same,outcome,[2],inactive
same,AC50,[3],62.4 µM (active)
same,outcome,[3],inactive
same,AC50,[9],62.5 µM (active)
same,outcome,[9],inactive
same,AC50,[4],74.6 µM (active)
same,outcome,[4],inactive
same,AC50,[5],53.7 µM (active) and 35 µM (active)
same,AC50,[6],73.6 µM (active) and 37.7 µM (active)
same,AC50,[7],43.7 µM (active) and 37.9 µM (active)
same,AC50,[8],72.5 µM (active) and 36.6 µM (active)
CC(=O)Oc1ccccc1C(=O)Nc1ncc([N+](=O)[O-])s1,AC50,[2],10.7 µM (active)
same,outcome,[2],inactive
same,AC50,[3],2.61 µM (active) and 14.1 µM (active)
same,AC50,[9],4.46 µM (active) and 6.54 µM (active)
same,AC50,[4],1.19 µM (active) and 15.5 µM (active)
same,AC50,[5],12.7 µM (active)
same,outcome,[5],inactive
same,AC50,[6],3.18 µM (active) and 22.4 µM (active)
same,AC50,[7],10.7 µM (active)
same,outcome,[7],inactive
same,AC50,[8],5.33 µM (active)
same,outcome,[8],inactive
OCCOCCN1CCN(C(c2ccccc2)c2ccc(Cl)cc2)CC1 (stereo unspecified),outcome,[2],inactive
same,AC50,[3],0.000306 µM (active)
same,outcome,[3],inactive
same,outcome,[9],inactive
same,outcome,[4],inactive
same,outcome,[5],inactive
same,AC50,[6],0.000384 µM (active)
same,outcome,[6],inactive
same,outcome,[7],inactive
same,AC50,[8],0.000245 µM (active)
same,outcome,[8],inactive
Cc1oc(C)c(C(=O)Nc2ccccc2)c1C,outcome,[1],inactive
same,outcome,[2],inactive
same,outcome,[3],inactive
same,outcome,[9],inactive
same,outcome,[4],inactive
same,outcome,[5],inactive
same,outcome,[6],inactive
same,outcome,[7],inactive
same,outcome,[8],inactive
CCN(CC)c1ccc(N=Nc2ccc(S(=O)(=O)N(C)C)cc2)c(S(=O)(=O)NCC[n+]2ccccc2)c1,outcome,[2],inactive
CCCCCCCCCCCCN(CCO)CCO,AC50,[2],69.7 µM (active)
same,AC50,[3],46.9 µM (active)
same,AC50,[9],64.3 µM (active)
same,AC50,[4],49.2 µM (active)
same,AC50,[5],53.4 µM (active)
same,AC50,[6],75.6 µM (active)
same,AC50,[7],59.3 µM (active)
same,AC50,[8],69.1 µM (active)
C[C@H](CCC(=O)O)[C@H]1CC[C@H]2[C@@H]3[C@H](O)C[C@@H]4C[C@H](O)CC[C@]4(C)[C@H]3CC[C@]12C,AC50,[2],78.5 µM (active)
same,outcome,[2],inactive
same,outcome,[3],inactive
same,outcome,[9],inactive
same,outcome,[4],inactive
same,AC50,[5],87.1 µM (active)
same,outcome,[5],inactive
same,outcome,[6],inactive
same,outcome,[8],inactive
S=c1nc[nH]c2nc[nH]c12,AC50,[2],1.56 µM (active)
same,outcome,[2],inactive
same,AC50,[3],7.89 µM (active) and 10.1 µM (active)
same,AC50,[9],674 nM (active) and 2.62 µM (active)
same,AC50,[4],9.95 µM (active) and 8 µM (active)
same,AC50,[5],1.65 µM (active) and 3 µM (active)
same,AC50,[6],11.1 µM (active) and 8.01 µM (active)
same,outcome,[7],inactive
same,AC50,[8],6.3 µM (active) and 6.4 µM (active)
NC[C@H]1O[C@H](O[C@H]2[C@H](O)[C@@H](O[C@H]3O[C@H](CO)[C@@H](O)[C@H](N)[C@H]3O)[C@H](N)C[C@@H]2N)[C@H](O)[C@@H](O)[C@@H]1O,outcome,[2],inactive
same,AC50,[3],3.79 µM (active)
same,outcome,[3],inactive
same,outcome,[9],inactive
same,outcome,[4],inactive
same,outcome,[5],inactive
same,AC50,[6],3.34 µM (active)
same,outcome,[7],inactive
same,outcome,[8],inactive
CCN(Cc1cccc(S(=O)(=O)O)c1)c1ccccc1,outcome,[1],inactive
same,outcome,[2],inactive
same,outcome,[4],inactive
same,outcome,[5],inactive
same,outcome,[6],inactive
same,outcome,[7],inactive
CCN(CC)CCOC(=O)C(c1ccccc1)c1ccccc1,outcome,[2],inactive
COC(=O)CCCC(=O)O,outcome,[1],inactive
same,outcome,[2],inactive
same,outcome,[3],inactive
same,outcome,[9],inactive
same,outcome,[4],inactive
same,outcome,[7],inactive
same,outcome,[8],inactive
C=C1CC[C@H](O)C/C1=C/C=C1\CCC[C@]2(C)[C@@H]([C@H](C)CCCC(C)C)CC[C@@H]12,AC50,[2],77.7 µM (active)
same,outcome,[2],inactive
same,outcome,[3],inactive
same,AC50,[9],63.2 µM (active) and 34.4 µM (active)
same,outcome,[4],inactive
same,AC50,[5],45.7 µM (active) and 37.2 µM (active)
same,outcome,[6],inactive
same,AC50,[7],73.6 µM (active)
same,outcome,[7],inactive
C[C@H](CCC(=O)O)[C@H]1CC[C@H]2[C@@H]3CC[C@@H]4C[C@H](O)CC[C@]4(C)[C@H]3C[C@H](O)[C@]12C,AC50,[2],80.9 µM (active)
same,outcome,[2],inactive
same,AC50,[3],85.4 µM (active)
same,outcome,[3],inactive
same,AC50,[9],73.6 µM (active)
same,outcome,[9],inactive
same,AC50,[4],87.3 µM (active)
same,outcome,[4],inactive
same,AC50,[5],75.1 µM (active) and 36.4 µM (active)
same,AC50,[6],86.7 µM (active)
same,outcome,[6],inactive
same,AC50,[7],84.4 µM (active)
same,outcome,[7],inactive
same,AC50,[8],87.2 µM (active)
same,outcome,[8],inactive
SC1CCCC1,outcome,[1],inactive
O=C(OCCOCCO)c1ccccc1Nc1cccc(C(F)(F)F)c1,outcome,[2],inactive
same,outcome,[3],inactive
CC(C)(C)c1ccc(C(O)CCCN2CCC(C(O)(c3ccccc3)c3ccccc3)CC2)cc1 (stereo unspecified),AC50,[2],34.4 µM (active)
same,outcome,[2],inactive
same,AC50,[3],42.7 µM (active)
same,AC50,[9],37.9 µM (active) and 31.8 µM (active)
same,AC50,[4],43.3 µM (active) and 39.2 µM (active)
same,AC50,[5],32.4 µM (active)
same,outcome,[5],inactive
same,outcome,[6],inactive
same,outcome,[7],inactive
same,AC50,[8],42.2 µM (active)
same,outcome,[8],inactive
CCCCCCC/C=C/C=O,outcome,[2],inactive
same,outcome,[9],inactive
same,outcome,[4],inactive
same,outcome,[5],inactive
same,outcome,[6],inactive
same,outcome,[7],inactive
same,outcome,[8],inactive
CNC(=O)Nc1ccc(Cl)c(Cl)c1,outcome,[2],inactive
same,outcome,[3],inactive
same,outcome,[9],inactive
same,outcome,[4],inactive
same,outcome,[5],inactive
same,outcome,[6],inactive
same,outcome,[7],inactive
same,outcome,[8],inactive
